Data from the OligoGym collection.
Further: reference of the scale not given here.

The sequences below were run against PRSS27 (assay: pooled miR-30 sensor sort-seq; sequence = guide strand). Conditions: shRNA.
For TACAGGGACGTCTCAGAGGTGT, the sensor-assay potency score (higher = more potent) was -0.7.
Sequence TTTGCTGTAGAGCAGGTTGCAC has a sensor-assay potency score (higher = more potent) of -0.973.
Sequence TGCAGTTTGGGGATGATCCGAT has a sensor-assay potency score (higher = more potent) of 0.0447.
TCATTCTTGATGGTTTTGGGTT was tested, and the sensor-assay potency score (higher = more potent) was -0.872.
In the case of TAGAGCAGGTTGCACTTGGGTG, the sensor-assay potency score (higher = more potent) is reported as -0.65.
AAACTCGGTGTCTTTGCTGTAG showed a sensor-assay potency score (higher = more potent) of -0.247.
With TTACAAATGAGTCTGGTGGGGC the sensor-assay potency score (higher = more potent) was -0.115.
ATACATAGCGTGTGGTCCCGGC was tested, and the sensor-assay potency score (higher = more potent) was -0.586.
In the case of TTGCTGTAGAGCAGGTTGCACT, the sensor-assay potency score (higher = more potent) is reported as -1.36.
Work on TGACACGGATGTAGACACCTGG yielded a sensor-assay potency score (higher = more potent) of -0.413.

These sequences were tested against PRSS35 in the same assay as above. Conditions: shRNA.
TTGTCCAAGATGCTGAACCTGC showed a sensor-assay potency score (higher = more potent) of -0.668.
Sequence TTGGATTCGTCGGACACACTGC has a sensor-assay potency score (higher = more potent) of -0.732.
Sequence TTTCTTTTTGTGAGCACGCTTC has a sensor-assay potency score (higher = more potent) of -0.433.
In the case of AAATCTTGAACTTTCACCCTGG, the sensor-assay potency score (higher = more potent) is reported as 0.84.
TAACTTTCTGTCTCTATTCTGA was tested, and the sensor-assay potency score (higher = more potent) was -0.225.
TTACCATCATCTTAGCATCTGC gave a sensor-assay potency score (higher = more potent) of -0.234.
Work on TTGAGTCGGCTCAAGAACCAAA yielded a sensor-assay potency score (higher = more potent) of -0.83.
TACACCTGTCTCTTTCTCCTAA was tested, and the sensor-assay potency score (higher = more potent) was -0.12.
Work on TAATACACAACCAGCATCCTAT yielded a sensor-assay potency score (higher = more potent) of -0.461.
Sequence TAGAACAAACTATTTCTCCCAT has a sensor-assay potency score (higher = more potent) of 0.0739.
For TTCCTCATCTTCAACAACCCTA, the sensor-assay potency score (higher = more potent) was 0.185.
For TCACATTTAATACACAACCAGC, the sensor-assay potency score (higher = more potent) was -0.906.

Each sequence was assayed against PRSS57 in the same assay as above. Conditions: shRNA.
For TACACGTCGGGGGTCTTGGGGT, the sensor-assay potency score (higher = more potent) was -1.06.
For TGGTAGTCGGGGTGTGTGGTGA, the sensor-assay potency score (higher = more potent) was -0.823.
For AAGTCAGACACGAAGCCCCAGC, the sensor-assay potency score (higher = more potent) was -0.91.
Sequence ACAAAGGCGGACACCTGCGTGT has a sensor-assay potency score (higher = more potent) of -0.414.
With TGTGGTGAGAGCATCGATGCCA the sensor-assay potency score (higher = more potent) was 0.623.
TCGGACCTTGGCCTCCATCAGT showed a sensor-assay potency score (higher = more potent) of -1.55.
TCGATGCCAAACACCTGCTGGG showed a sensor-assay potency score (higher = more potent) of -0.917.
With ACACCTGCGTGTACACGTCGGG the sensor-assay potency score (higher = more potent) was -0.753.
AGCATCGATGCCAAACACCTGC gave a sensor-assay potency score (higher = more potent) of -0.826.
Work on TCTCTGTGGCTGAAGCAGTGGG yielded a sensor-assay potency score (higher = more potent) of -1.07.
With ATCGATGCCAAACACCTGCTGG the sensor-assay potency score (higher = more potent) was -0.864.
Sequence TTCACGGGCAGCATCAGGGCGG has a sensor-assay potency score (higher = more potent) of -0.51.

What follows are sequences tested against PRUNE in the same assay as above. Conditions: shRNA.
TTTCTTTCGAGAGACCTGGGTG gave a sensor-assay potency score (higher = more potent) of -0.0186.
For TGTCTATAGATAGTCTTCTGGT, the sensor-assay potency score (higher = more potent) was -0.567.
With TTACCTTCCACATAGCTACAGA the sensor-assay potency score (higher = more potent) was -0.331.
TTGTCTATAGATAGTCTTCTGG gave a sensor-assay potency score (higher = more potent) of -0.685.
With TAGAGGTCGGGACTCCTGCAGA the sensor-assay potency score (higher = more potent) was -0.699.
In the case of TTAAATAATAAAATGTGTCTGA, the sensor-assay potency score (higher = more potent) is reported as -0.11.
